# The supplement of paper PMC10127200
# Counter-ions that a name gives are not always drawn.
# Tests used:
# Experiment in all cases: Euclidean distance of Cell Painting phenotypic profile (signed KS, 77 features) to DMSO centroid (dimensionless distance); 5 or 10 uM (library dependent); higher = stronger phenotypic change vs DMSO (phenoactivity)
# Details in all cases: 48 h
# [1] = test system: 786-O
# Summary of the method: (§1)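 Library compounds were applied at 10 or 5 uM, depending on the library, with 0.1% DMSO final, for 48 h to five cancer lines and a healthy fibroblast line. After staining, cells were imaged confocally at 20X across 9 fields per well, and Harmony extracted 77 features, each scored as a signed Kolmogorov-Smirnov statistic against vehicle wells on the same plate. Phenoactivity is the Euclidean distance between each profile and the median vehicle profile, with profiles first plate-position corrected, correlation-weighted and averaged over replicates at the top dose.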
# [2] = test system: A549
# Summary of the method: as §1
# [3] = test system: DU145
# Summary of the method: as §1
# [4] = test system: FB
# Summary of the method: as §1
# [5] = test system: HEPG2
# Summary of the method: as §1
# [6] = test system: OVCAR4
# Summary of the method: as §1
Structure (SMILES),Euclidean distance [1],Euclidean distance [2],Euclidean distance [3],Euclidean distance [4],Euclidean distance [5],Euclidean distance [6]
CNc1ncc(-c2ccc3c(=O)c(C(=O)O)cn(C4CC4)c3c2C)cc1C [Ozenoxacin],1.31,0.846,0.593,1.13,1.01,0.85
Oc1ccc(/C=C/c2cc(O)cc(O)c2)cc1 [Resveratrol],2.22,1.93,1.94,1.74,0.81,1.92
O=C(Nc1ccccc1)OCC(CN1CCCCC1)OC(=O)Nc1ccccc1 (stereo not given) [Diperodon HCl],1.03,1.43,1.31,1.59,0.984,1.64
CC1=NN(c2ccccc2)C(=O)C1 [Edaravone],1.25,1.04,0.819,0.807,1.31,1.02
CN1CCC(=C2c3ccccc3CCc3cccnc32)CC1 [Azatadine dimaleate],1.51,1.59,0.544,1.05,0.437,1.44
CC(=O)[C@@]1(O)CC[C@H]2[C@@H]3C[C@H](C)C4=CC(=O)C=C[C@]4(C)[C@@]3(F)[C@@H](O)C[C@@]21C [Fluorometholone],0.819,2.59,1.54,1.73,1.04,1.8
C=C1CC/C=C(/C)CC[C@@H]2[C@@H]1CC2(C)C [Œ≤-Caryophyllene],1.02,0.652,0.86,0.747,0.457,1.68
CO[C@H]1C[C@@H]2CC[C@@H](C)[C@@](O)(O2)C(=O)C(=O)N2CCCC[C@H]2C(=O)O[C@H]([C@H](C)C[C@@H]2CC[C@@H](OC(=O)C(C)(CO)CO)[C@H](OC)C2)CC(=O)[C@H](C)/C=C(\C)[C@@H](O)[C@@H](OC)C(=O)[C@H](C)C[C@H](C)/C=C/C=C/C=C/1C,3.03,1.74,1.55,2.95,1.69,2.08
CC(=O)N[C@H]1[C@H]([C@H](O)[C@H](O)CO)OC(C(=O)O)=C[C@@H]1NC(=N)N [Zanamivir],1.74,1,0.755,0.983,0.8,1.21
O=C(O)c1cc(O)c(O)c(O)c1 [Gallic acid],1.13,0.673,0.909,1.31,0.825,0.935
O=C(O)c1cccnc1 [Nicotinic Acid],1.53,0.435,1.08,0.953,1.92,1.03
COc1ccc2cccc(CCNC(C)=O)c2c1 [Agomelatine],0.998,0.774,0.825,0.747,0.603,0.58
CCOC(=O)N1CCC(=C2c3ccc(Cl)cc3CCc3cccnc32)CC1 [Loratadine],1.17,1.34,0.839,1.05,1.48,1.1
O=C(c1ccccc1)c1ccc2n1CCC2C(=O)O (stereo not given) [Ketorolac],1.49,1.29,0.701,0.977,0.545,1.06
c1ccc2c(CCNc3ccc(Nc4ccncc4)cc3)c[nH]c2c1,2.61,2.76,1.77,2.87,2.65,3.75
C[C@H]1CO[C@@H]2Cn3cc(C(=O)NCc4ccc(F)cc4F)c(=O)c(O)c3C(=O)N12,1.14,1.26,0.669,0.944,0.626,0.809
Cc1cc(/C=C/C#N)cc(C)c1Nc1ccnc(Nc2ccc(C#N)cc2)n1 [Rilpivirine],1.85,2.11,1.55,1.69,0.573,0.925
O=c1[nH]c2ccccc2n1CCN1CCN(c2cccc(C(F)(F)F)c2)CC1 [Flibanserin],1.14,1.22,0.833,1.07,0.806,1.35
CC1=C(C(=O)OC2CCCCC2)C(c2ccc([N+](=O)[O-])cc2)C2=C(CC(C)(C)CC2=O)N1 (stereo not given),2.98,3.4,1.52,2.71,2.03,2.99
CC1(C)CCC2=C(O1)c1ccccc1C(=O)C2=O [Beta-Lapachone],3.88,5.17,7.8,4.08,4.33,5.57
COCCCOc1ccnc(C[S+]([O-])c2nc3ccccc3[nH]2)c1C (stereo not given) [Rabeprazole],1.5,0.662,0.942,1.03,1.49,0.928
CCOc1nc2cccc(C(=O)OC(C)OC(=O)OC3CCCCC3)c2n1Cc1ccc(-c2ccccc2-c2nn[nH]n2)cc1 (stereo not given) [Candesartan Cilexetil],1.1,0.605,1.35,0.788,1.82,1.29
CO[C@H]1C(=O)[C@]2(C)[C@@H](OC)C[C@H]3OC[C@@]3(OC(C)=O)[C@H]2[C@H](OC(=O)c2ccccc2)[C@]2(O)C[C@H](OC(=O)[C@H](O)[C@@H](NC(=O)OC(C)(C)C)c3ccccc3)C(C)=C1C2(C)C [Cabazitaxel],3.68,3.16,3.88,2.6,1.97,2.5

Structure (SMILES),Euclidean distance [1],Euclidean distance [2],Euclidean distance [3],Euclidean distance [4],Euclidean distance [5],Euclidean distance [6]
CS(=O)(=O)OCCCCOS(C)(=O)=O [Busulfan],1.22,0.648,0.667,0.953,0.977,1.95
Cc1nc(C(=O)NCC(=O)O)c(O)c2ccc(Oc3ccccc3)cc12,1.71,1.55,1.53,2.88,1.32,1.92
Cn1cnc([N+](=O)[O-])c1Sc1ncnc2[nH]cnc12 [Azathioprine],0.644,0.642,1.33,1.04,2.09,0.817
CC(O)(P(=O)(O)O)P(=O)(O)O [Etidronate],1.27,1.25,1.1,1.04,0.55,1.15
CCOC(=O)O[C@]1(C(=O)OCCl)CC[C@H]2[C@@H]3CCC4=CC(=O)C=C[C@]4(C)[C@H]3[C@@H](O)C[C@@]21C [Loteprednol etabonate],1.18,2.23,1.71,1.66,0.658,1.81
CCN[C@H]1C[C@H](C)S(=O)(=O)c2sc(S(N)(=O)=O)cc21 [Dorzolamide HCl],1.17,0.786,1.03,1.31,1.06,1.09
CC1(C)O[C@@H]2C[C@H]3[C@@H]4CCC5=CC(=O)C=C[C@]5(C)[C@H]4[C@@H](O)C[C@]3(C)[C@]2(C(=O)CO)O1 [Desonide],1.09,1.9,2.27,1.55,0.639,1.61
CC(C)(Oc1ccc(Cl)cc1)C(=O)OCCOC(=O)c1cccnc1 [Etofibrate],0.948,0.732,0.949,1.01,0.725,0.894
Cn1ncnc1[C@H]1c2n[nH]c(=O)c3cc(F)cc(c23)N[C@@H]1c1ccc(F)cc1,1.03,1.17,0.939,1.27,1.56,0.901
COc1ccc2[nH]c([S@@+]([O-])Cc3ncc(C)c(OC)c3C)nc2c1 [NEXIUM (esomeprazole magnesium)],1.31,0.829,1.47,0.904,1.81,1.65
CC1=C(C(=O)O)N2C(=O)[C@@H](NC(=O)[C@H](N)c3ccc(O)cc3)[C@H]2SC1 [Cefadroxil hydrate],1.09,0.5,0.78,0.785,0.893,0.794
O=C1CN2Cc3c(ccc(Cl)c3Cl)N=C2N1 [Anagrelide HCl],0.871,0.869,0.905,1.18,1.01,1.53
CCC/C=C1\OC(=O)C2=C1CCC=C2 [Ligustilide],0.797,0.613,0.83,1.01,0.638,1.1
COCCOC(=O)C1=C(C)NC(C)=C(C(=O)OC(C)C)C1c1cccc([N+](=O)[O-])c1 (stereo not given) [Nimodipine],1.59,1.37,1.08,1.08,1.96,1.09
CN(C)CC/C=C1/c2ccccc2COc2ccc(CC(=O)O)cc21 [Olopatadine HCl],0.847,0.745,0.865,1.38,0.686,0.734
CC1(C)NC(=O)N(c2ccc([N+](=O)[O-])c(C(F)(F)F)c2)C1=O [Nilutamide],0.81,0.753,1.03,0.9,0.474,0.959
CC(=O)c1cc([N+](=O)[O-])c(Sc2cccc(Cl)c2Cl)s1,0.465,0.706,0.528,0.668,0.869,1.26
CN(C)CCOc1ccc(/C(=C(/CCCl)c2ccccc2)c2ccccc2)cc1 [Toremifene Citrate],1.72,1.56,1.81,1.97,2.79,2.17
CCCS(=O)(=O)Nc1ccc(F)c(C(=O)c2c[nH]c3ncc(Cl)cc23)c1F,0.904,1.4,0.951,1.12,2.17,0.992
CC(=O)NC[C@H]1CN(c2ccc(N3CCOCC3)c(F)c2)C(=O)O1 [Linezolid],1.83,1.27,1.73,0.611,0.92,1.35
CC1(C)S[C@@H]2[C@H](NC(=O)Cc3ccccc3)C(=O)N2[C@H]1C(=O)O [Penicillin G Sodium],1.04,0.576,1.12,0.979,0.871,1.93
CN1CC(=O)N2[C@H](c3ccc4c(c3)OCO4)c3[nH]c4ccccc4c3C[C@@H]2C1=O [Tadalafil],1.16,0.906,0.404,0.948,0.78,1.22
